Bioassay records: PubChem, National Center for Advancing Translational Sciences (NCATS)
TRPML1 inh: human mucolipin-1 channel inhibition. Q9GZU1. TRPML1-inducible cells, Ca2+ dye fluorescence, FDSS; active compounds read low; inhibition of EC80 agonist-evoked calcium signal. activity change, negative = inhibition, % (no concentration beside the values). 0.02% of 390,000 active; in the data active = activity change below about -50%; inconclusive = between about -30% and that limit;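 also: stimulus is agonist 54-4 at its EC80 concentration; % is scaled to controls: 0 for no effect and ±100 for the full control effect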
Target sequence (Q9GZU1 whole entry, looked up): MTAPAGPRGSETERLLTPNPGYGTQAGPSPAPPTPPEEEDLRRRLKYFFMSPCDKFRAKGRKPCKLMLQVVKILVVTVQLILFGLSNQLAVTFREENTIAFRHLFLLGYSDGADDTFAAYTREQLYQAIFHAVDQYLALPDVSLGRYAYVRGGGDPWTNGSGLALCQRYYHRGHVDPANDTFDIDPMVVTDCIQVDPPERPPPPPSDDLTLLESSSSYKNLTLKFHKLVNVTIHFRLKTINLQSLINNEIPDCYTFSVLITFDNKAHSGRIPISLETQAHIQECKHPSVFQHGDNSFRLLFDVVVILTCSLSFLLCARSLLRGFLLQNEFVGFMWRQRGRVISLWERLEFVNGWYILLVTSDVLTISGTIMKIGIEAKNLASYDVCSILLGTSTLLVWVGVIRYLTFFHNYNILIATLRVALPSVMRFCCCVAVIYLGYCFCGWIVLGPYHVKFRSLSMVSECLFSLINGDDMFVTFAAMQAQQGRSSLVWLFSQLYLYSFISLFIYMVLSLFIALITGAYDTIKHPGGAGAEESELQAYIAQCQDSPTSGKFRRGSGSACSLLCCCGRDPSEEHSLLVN
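Tet-induced TRPML1-DL cells loaded with Ca8 no-wash calcium dye were read kinetically on FDSS. Compound addition was followed by EC80 agonist 54-4 (4 uM final); inhibition was read over 110 s.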
TRPV1 potentiator: human TRPV1 potentiation. Q8NER1. TRPV1-expressing cells, Fluo-8 calcium influx, capsaicin EC20 potentiation. potentiation, % at 8.33 µM. 0.02% of 320,000 active; in the data active = potentiation above about 80%; inconclusive = between about 30% and that limit; also: 0% is about no effect
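TRPV1-expressing cells were cultured overnight at 35.5C and loaded with Fluo-8 calcium dye for 40 to 90 min at room temperature. After a 10 s baseline, compound was added and calcium influx was read kinetically for 3 min (ex 480/em 520 nm).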
KCNH2 WT inh: blocks the wildtype human KCNH2 potassium channel. Q12809. U2OS, BacMam KCNH2, thallium flux FluxOr; active compounds read low. 0.37% of 340,000 active. AID 720551. activity change, % at 1.84 µM;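 active = maximum activity change below -70%; inconclusive = maximum activity change between -70% and -50%; inactive = maximum activity change above -50%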; also: % is scaled to controls: 0 for no effect and ±100 for the full control effect
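U2OS cells transduced with wild-type KCNH2 virus are loaded with FluxOr dye for 45 min, and thallium flux is measured in kinetic reads before and after stimulation buffer. Rate constants are normalized to DMSO controls.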
KCNH2 3.1 inh: blocks the human KCNH2 3.1 channel isoform. U2OS KCNH2 3.1, thallium flux FluxOr; active compounds read low. activity change, % (tested at about 1.8 µM). 0.95% of 340,000 active;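 active = maximum activity change below -70%; inconclusive = maximum activity change from -70% to -50%; inactive = maximum activity change above -50%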;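 also: thallium influx rate constant from kinetic fluorescence after stimulation buffer; % is scaled to controls: 0 for no effect and ±100 for the full control effect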
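Kinetic fluorescence (2 min after stimulation buffer) measures Tl+ influx through KCNH2 3.1 expressed by viral transduction in U2OS cells; the rate constant is normalized against DMSO controls serving as positive and negative references.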
TRPML1 ag: human mucolipin-1 channel agonism. 0.12% of 410,000 active. TRPML1-expressing cells, Ca2+ dye fluorescence, FDSS. activation, % (concentration not given with the values); in the data active = activation above about 50%; inconclusive = mostly about 30% to 49%; also: 0% is about no effect
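TRPML1-DL cells, Tet-induced overnight (~16 h, 37 degrees C), loaded 45-90 min at room temperature with Ca8 no-wash calcium dye plus quencher. FDSS fluorescence: 10 s baseline, compound pin-transfer, 110 s agonist read, then EC80 54-4 (4uM final) and 110 s antagonist read.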
TRPV1 agonist: agonists of human vanilloid receptor 1 (TRPV1) | 0.19% of 320,000 active | AID 540275 | TRPV1-expressing cells, Fluo-8 calcium influx, agonist mode | activation, % at 8.33 µM; in the data active = activation above about 80%; inconclusive = between about 30% and that limit; also: 0% is about no effect
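Cells expressing TRPV1 were dye-loaded with Fluo-8 and read kinetically: 10 s baseline, 3 min after compound (agonist portion), then 2 min after EC20 capsaicin (allosteric enhancer portion). Calcium-bound dye fluorescence at 480/520 nm.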
* hit, by the source's call; ? = inconclusive; . = no result given. Shown are actives, neighbours in structure and some others; about 1.3% of the full set was active somewhere.

SMILES | TRPML1 inh | TRPV1 potentiator | KCNH2 WT inh | KCNH2 3.1 inh | TRPML1 ag | TRPV1 agonist
COc1cc2nc(N3CCCN(C)CC3)nc(NC3CCN(C)C3)c2cc1OC (configuration not stated) | . | . | . | . | -1 | .
Cc1cccc(OCc2ccc(-c3nc(C#N)c(NCc4cccnc4)o3)o2)c1 | -6 | . | . | . | 0 | .
CCOC(=O)C1(CCCc2ccccc2)CCN(Cc2nccn2CC)CC1 | 9 | -11 | -13 | -93* | 0 | 21
CC(C)c1ccc(NC(=O)c2cccc(Br)c2)cc1 | -14 | 6 | -6 | -12 | -1 | 93*
Cc1cc(N2CCC(C)CC2)c(F)cc1[N+](=O)[O-] | -6 | -16 | -12 | -13 | 1 | 4
CCOc1ccccc1NC(=O)Cn1c(=O)n(Cc2ccco2)c(=O)c2ccc(C(=O)NC3CCCC3)cc21 | -5 | . | . | . | 2 | .
O=c1oc2cc(O)ccc2cc1-c1nnc(Nc2ccccc2F)s1 | 3 | . | . | . | 71* | .
Cc1cccc(C)c1NC(=O)C(=O)NCC(c1ccc2c(c1)OCO2)N1CCOCC1 (configuration not stated) | -23 | . | . | . | 1 | .
Cc1ccc(C(c2nnnn2Cc2ccccc2)N2CCN(Cc3ccccc3)CC2)cc1 (configuration not stated) | -11 | -8 | -77* | ? | 16 | 8
COc1ccc(N/C=C\C(=O)c2ccc(C)cc2)cc1OC | -6 | 2 | -22 | -141* | 1 | -3
COc1ccccc1/C=C/C(=O)NCc1cccnc1 | 20 | -17 | 4 | -101* | 1 | 5
CC1(C)Cc2c(cnn2-c2ccc(F)cc2)C(NC(=O)c2ccco2)C1 (configuration not stated) | -3 | -6 | 9 | -8 | 0 | 13
Cc1ccccc1OCC(O)CN1CCC(C)CC1 (configuration not stated) | -4 | 12 | 11 | -80* | 0 | 2
Cc1cc(/C=C2\C=Cc3ccccc32)cc(C)c1[N+](=O)[O-] | . | . | . | . | 0 | .
COC(=O)c1c(NC(=O)/C=C/c2ccc3c(c2)OCO3)sc(C)c1C | -14 | 3 | -72* | -5 | 0 | -1
COc1cc(CN2CCCC(C)C2)ccc1OCc1ccccc1 (configuration not stated) | -12 | -6 | 31 | -85* | 1 | -2
S=c1nc(SCc2ccccc2)[nH]c2ccccc12 | 13 | 21 | ? | -128* | 1 | -2
Cc1cccc(NC(=O)NNC(=O)c2cc3occc3[nH]2)c1C | -3 | 13 | -14 | -449* | 1 | -3
Cc1cc(C)nc(NC2=NCC(=O)N2c2ccc(F)c(Cl)c2)n1 | 4 | -2 | -6 | 0 | 0 | -1
Cc1cc(C(C)(C)C)oc1C(=O)N(CC(=O)NC1CCCC1)c1cccc(C(F)(F)F)c1 | -6 | -18 | -7 | -9 | 52* | ?
CCOC(=O)C1(CCOc2ccccc2)CCN(Cc2ccncc2)CC1 | -17 | 2 | 10 | 5 | 1 | -1
COc1ccc(NC(=O)c2ccc3ncsc3c2)c2ccccc12 | 10 | 3 | -16 | 7 | 1 | 88*
COc1ccc(OCc2nnc(SCC(=O)N3CCCc4ccccc43)n2-c2ccc(C)cc2)cc1 | -21 | -10 | 7 | -83* | -1 | ?
CCOC(=O)COc1ccc(CC)cc1C(=O)c1ccn2nc(-c3ccc(Cl)cc3)cc2n1 | -1 | . | . | . | 1 | .
OC(CNCCc1ccccc1)COc1ccc(OCC(O)CNCCc2ccccc2)cc1 (configuration not stated) | -10 | ? | -3 | -13 | 2 | 11
SMILES | TRPML1 inh | TRPV1 potentiator | KCNH2 WT inh | KCNH2 3.1 inh | TRPML1 ag | TRPV1 agonist
Cc1ccc(C)c(-n2c3nc(=O)[nH]c(=O)c-3cc3c(C)nn(-c4ccccc4)c32)c1 | -6 | . | . | . | 1 | .
O=C(CN1C(=O)c2ccc([N+](=O)[O-])cc2C1=O)NC1CCS(=O)(=O)C1 (configuration not stated) | 16 | 8 | 3 | -3 | 0 | -2
CCc1ccc2nc(NC(=O)Cn3cnc4ccccc4c3=O)sc2c1 | . | -3 | 1 | -4 | . | 1
COc1cccc(NC(=O)c2ccc3c(c2)CCCC3)c1 | 5 | -2 | -4 | -24 | 0 | ?
Cc1ccc(C(=O)C[n+]2cccc3cccc(O)c32)cc1 | . | . | . | . | 6 | .
CC1CN(CC(O)COc2ccc(C(C)C)cc2)CC(C)O1 (configuration not stated) | 48 | -33 | 9 | -2 | 1 | 3
O=C(c1ccc(Br)o1)N1CCN(Cc2ccc3c(c2)OCO3)CC1 | -17 | -20 | 18 | -3 | 3 | 22
Cc1ccc(-c2nnc(SC(C)C(=O)NCc3ccco3)n2C)cc1 (configuration not stated) | . | . | . | . | -1 | .
Cc1ncc(CN2CCN(Cc3ccccc3)C(CCO)C2)s1 (configuration not stated) | 14 | 2 | -5 | -7 | -1 | -1
O=C(c1ccc(Cl)cc1)C1CCCN(Cc2cccn2-c2ccccn2)C1 (configuration not stated) | -9 | 22 | -109* | -105* | 0 | 7
O=C(NCCc1ccccc1)C1CCCN(S(=O)(=O)c2cccnc2)C1 (configuration not stated) | -7 | 9 | -254* | 12 | 0 | 2
CC(C)(C)c1ccc(C(=O)NCCN2CCOCC2)cc1 | 19 | . | 11 | 2 | 0 | .
N=c1ncn(C2OC(CO)C(O)C2O)c2nc(Br)[nH]c12 (configuration not stated) | -11 | . | -228* | -168* | 0 | .
Nc1ccc(/C=C/c2ccnc3ccccc23)cc1 | . | . | . | . | 8 | .
CCOc1ccc(CN2CCN(Cc3cnc(-c4ccccc4)s3)CC2CCO)cc1 (configuration not stated) | -6 | 13 | -96* | -97* | -1 | 0
Nc1nnc(-c2cccc([N+](=O)[O-])c2)o1 | 5 | . | -92* | 5 | 0 | .
C=CCN(C(=O)CSc1nc2ccsc2c(=O)n1Cc1ccc(C(=O)O)cc1)c1ccccc1 | 7 | . | -254* | 11 | 3 | .
CCSC1=N/C(=C\c2ccc3c(c2)OCO3)C(=O)S1 | -1 | -7 | 4 | -5 | 5 | -1
CN(C)c1oc(/C=C/c2ccccc2)nc1C#N | 23 | -10 | -262* | -25 | 0 | 2
CCC(Cn1nnc2ccccc2c1=O)NC(=O)Nc1ccc(C)c(C)c1 (configuration not stated) | -69* | . | . | . | 0 | .
CCN1CCc2nc3sc(C(=O)c4ccccc4)c(N)c3cc2C1 | 9 | . | . | . | 4 | .
CC1CCCCN1CC(=O)Nc1ccc(Oc2ccccc2)cc1 (configuration not stated) | -2 | 1 | 12 | -89* | 22 | 2
